For nine compounds, inhibition results are on record in ChEMBL document CHEMBL1961873, “Compounds: GSK PKIS; Assays: Nanosyn kinase panel” (2012).

Assay [1] addresses T1, Serine/threonine-protein kinase D2 (Homo sapiens) (UniProt Q9BZL6).
T1 sequence (whole entry): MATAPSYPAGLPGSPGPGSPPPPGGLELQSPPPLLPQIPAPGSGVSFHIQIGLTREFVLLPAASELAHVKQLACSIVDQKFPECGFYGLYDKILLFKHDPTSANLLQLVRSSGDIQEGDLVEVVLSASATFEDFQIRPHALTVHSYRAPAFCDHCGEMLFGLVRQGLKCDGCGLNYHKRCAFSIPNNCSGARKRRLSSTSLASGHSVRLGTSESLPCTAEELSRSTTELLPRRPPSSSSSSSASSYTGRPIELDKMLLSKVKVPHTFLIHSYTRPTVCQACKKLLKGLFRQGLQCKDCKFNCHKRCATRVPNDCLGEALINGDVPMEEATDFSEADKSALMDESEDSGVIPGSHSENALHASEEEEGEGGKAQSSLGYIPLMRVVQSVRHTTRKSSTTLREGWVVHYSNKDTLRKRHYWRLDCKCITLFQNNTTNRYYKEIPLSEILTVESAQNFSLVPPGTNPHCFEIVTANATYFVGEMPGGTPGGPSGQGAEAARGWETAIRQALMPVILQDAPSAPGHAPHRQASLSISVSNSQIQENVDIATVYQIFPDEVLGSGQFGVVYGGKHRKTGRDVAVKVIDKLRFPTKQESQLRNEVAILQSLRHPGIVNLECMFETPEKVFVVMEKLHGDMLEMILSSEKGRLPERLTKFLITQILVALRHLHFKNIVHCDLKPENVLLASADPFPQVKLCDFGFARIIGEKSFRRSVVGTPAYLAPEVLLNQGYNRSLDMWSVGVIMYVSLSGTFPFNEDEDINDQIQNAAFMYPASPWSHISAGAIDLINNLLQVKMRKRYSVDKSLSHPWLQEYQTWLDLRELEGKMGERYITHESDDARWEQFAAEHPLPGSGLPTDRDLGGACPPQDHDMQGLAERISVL
The note with it: at 1 µM.

In assay [2] the target is T2, Serine/threonine-protein kinase D3 (Homo sapiens) (UniProt O94806).
T2 sequence (whole entry): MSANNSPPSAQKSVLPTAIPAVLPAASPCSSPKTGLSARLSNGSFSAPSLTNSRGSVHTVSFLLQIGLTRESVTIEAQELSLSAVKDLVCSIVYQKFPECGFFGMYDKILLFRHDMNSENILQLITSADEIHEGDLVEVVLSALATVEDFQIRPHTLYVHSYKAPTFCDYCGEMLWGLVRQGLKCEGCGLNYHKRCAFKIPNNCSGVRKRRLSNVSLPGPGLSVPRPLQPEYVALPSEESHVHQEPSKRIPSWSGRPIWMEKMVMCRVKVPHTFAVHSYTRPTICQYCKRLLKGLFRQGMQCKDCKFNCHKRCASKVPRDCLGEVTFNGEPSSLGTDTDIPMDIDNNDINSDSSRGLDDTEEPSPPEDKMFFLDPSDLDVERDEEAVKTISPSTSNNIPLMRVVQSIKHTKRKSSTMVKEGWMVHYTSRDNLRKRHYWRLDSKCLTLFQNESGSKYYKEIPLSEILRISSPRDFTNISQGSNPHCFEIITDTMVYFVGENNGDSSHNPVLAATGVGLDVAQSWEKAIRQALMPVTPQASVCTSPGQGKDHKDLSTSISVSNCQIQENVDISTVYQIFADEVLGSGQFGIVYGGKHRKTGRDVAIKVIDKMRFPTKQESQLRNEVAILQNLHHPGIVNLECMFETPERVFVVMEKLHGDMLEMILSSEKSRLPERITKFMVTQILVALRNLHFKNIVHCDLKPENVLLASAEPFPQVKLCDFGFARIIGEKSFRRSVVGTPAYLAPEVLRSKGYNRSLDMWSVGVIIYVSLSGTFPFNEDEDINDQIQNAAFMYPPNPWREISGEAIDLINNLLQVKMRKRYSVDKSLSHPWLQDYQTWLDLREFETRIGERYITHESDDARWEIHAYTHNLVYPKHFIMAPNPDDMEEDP
The note with it: at 0.1 µM.

Assay [3] addresses T2, Serine/threonine-protein kinase D3 (Homo sapiens). The note with it: at 1 µM.
For assay [4], the target named is T3, cGMP-dependent protein kinase 1 (Homo sapiens) (UniProt Q13976).
T3 sequence (whole entry): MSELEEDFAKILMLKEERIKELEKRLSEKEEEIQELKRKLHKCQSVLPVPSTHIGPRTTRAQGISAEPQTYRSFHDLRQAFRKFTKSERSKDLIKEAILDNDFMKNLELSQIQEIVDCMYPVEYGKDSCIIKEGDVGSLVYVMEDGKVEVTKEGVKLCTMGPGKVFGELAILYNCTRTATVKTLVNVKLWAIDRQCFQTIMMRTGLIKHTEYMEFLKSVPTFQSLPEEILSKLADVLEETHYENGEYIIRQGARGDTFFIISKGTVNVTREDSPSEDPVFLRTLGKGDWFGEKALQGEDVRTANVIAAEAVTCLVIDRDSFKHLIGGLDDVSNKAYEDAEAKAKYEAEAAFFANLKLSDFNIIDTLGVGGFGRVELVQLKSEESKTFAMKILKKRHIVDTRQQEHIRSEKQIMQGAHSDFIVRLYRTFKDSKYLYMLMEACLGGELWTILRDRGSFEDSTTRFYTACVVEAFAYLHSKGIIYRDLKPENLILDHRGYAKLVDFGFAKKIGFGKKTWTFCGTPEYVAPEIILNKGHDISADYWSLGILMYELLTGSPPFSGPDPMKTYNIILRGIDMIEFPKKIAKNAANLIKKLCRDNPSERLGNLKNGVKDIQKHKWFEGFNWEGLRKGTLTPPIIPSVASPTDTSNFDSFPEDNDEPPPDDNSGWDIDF
The note with it: at 0.1 µM.

Assay [5] addresses T3, cGMP-dependent protein kinase 1 (Homo sapiens). The note with it: at 1 µM.
Assay [6] addresses T4, cGMP-dependent protein kinase 2 (Homo sapiens) (UniProt Q13237).
T4 sequence (whole entry): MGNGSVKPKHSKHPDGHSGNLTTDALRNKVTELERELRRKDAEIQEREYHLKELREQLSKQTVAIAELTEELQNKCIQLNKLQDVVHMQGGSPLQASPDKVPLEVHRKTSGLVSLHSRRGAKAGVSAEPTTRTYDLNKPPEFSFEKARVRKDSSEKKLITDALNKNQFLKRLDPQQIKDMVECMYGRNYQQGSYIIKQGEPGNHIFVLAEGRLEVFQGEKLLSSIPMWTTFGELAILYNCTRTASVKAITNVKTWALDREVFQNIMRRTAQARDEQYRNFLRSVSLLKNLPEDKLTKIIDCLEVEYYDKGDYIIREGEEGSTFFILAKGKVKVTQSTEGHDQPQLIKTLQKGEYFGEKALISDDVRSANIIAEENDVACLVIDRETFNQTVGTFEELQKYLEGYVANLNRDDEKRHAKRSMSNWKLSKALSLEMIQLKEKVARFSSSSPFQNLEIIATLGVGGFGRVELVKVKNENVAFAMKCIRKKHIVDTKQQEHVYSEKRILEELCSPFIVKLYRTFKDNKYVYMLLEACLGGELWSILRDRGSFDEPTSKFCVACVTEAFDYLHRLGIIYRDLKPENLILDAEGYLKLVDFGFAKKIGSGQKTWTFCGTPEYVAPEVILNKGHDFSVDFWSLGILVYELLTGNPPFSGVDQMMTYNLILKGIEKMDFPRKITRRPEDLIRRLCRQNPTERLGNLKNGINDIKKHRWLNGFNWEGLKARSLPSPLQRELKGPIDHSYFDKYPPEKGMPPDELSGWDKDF
The note with it: at 0.1 µM.

For assay [7], the target named is T4, cGMP-dependent protein kinase 2 (Homo sapiens). The note with it: at 1 µM.
Assay [8] addresses T5, cAMP-dependent protein kinase catalytic subunit PRKX (Homo sapiens) (UniProt P51817).
T5 sequence (whole entry): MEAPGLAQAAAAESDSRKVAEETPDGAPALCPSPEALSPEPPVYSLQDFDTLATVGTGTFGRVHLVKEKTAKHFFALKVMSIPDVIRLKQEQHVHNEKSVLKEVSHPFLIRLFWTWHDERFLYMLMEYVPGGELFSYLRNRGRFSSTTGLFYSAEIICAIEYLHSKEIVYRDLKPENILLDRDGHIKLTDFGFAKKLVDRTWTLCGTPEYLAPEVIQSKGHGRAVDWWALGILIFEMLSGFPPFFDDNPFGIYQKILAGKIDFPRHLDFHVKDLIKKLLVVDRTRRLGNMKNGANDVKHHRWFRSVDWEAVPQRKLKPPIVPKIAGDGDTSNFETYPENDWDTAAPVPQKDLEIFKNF
The note with it: at 0.1 µM.

The target of assay [9] is T5, cAMP-dependent protein kinase catalytic subunit PRKX (Homo sapiens). The note with it: at 1 µM.
Assay [10] has as its target Rho-associated protein kinase 1 (Homo sapiens) (UniProt Q13464). The note with it: at 0.1 µM.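 Note: values are mean percent inhibition of ROCK1.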

In general, inhibition refers to the relative decrease from the control value, in per cent.

Rho-associated protein kinase 1 (Homo sapiens), sequence (Q13464 2-1354 limits assumed): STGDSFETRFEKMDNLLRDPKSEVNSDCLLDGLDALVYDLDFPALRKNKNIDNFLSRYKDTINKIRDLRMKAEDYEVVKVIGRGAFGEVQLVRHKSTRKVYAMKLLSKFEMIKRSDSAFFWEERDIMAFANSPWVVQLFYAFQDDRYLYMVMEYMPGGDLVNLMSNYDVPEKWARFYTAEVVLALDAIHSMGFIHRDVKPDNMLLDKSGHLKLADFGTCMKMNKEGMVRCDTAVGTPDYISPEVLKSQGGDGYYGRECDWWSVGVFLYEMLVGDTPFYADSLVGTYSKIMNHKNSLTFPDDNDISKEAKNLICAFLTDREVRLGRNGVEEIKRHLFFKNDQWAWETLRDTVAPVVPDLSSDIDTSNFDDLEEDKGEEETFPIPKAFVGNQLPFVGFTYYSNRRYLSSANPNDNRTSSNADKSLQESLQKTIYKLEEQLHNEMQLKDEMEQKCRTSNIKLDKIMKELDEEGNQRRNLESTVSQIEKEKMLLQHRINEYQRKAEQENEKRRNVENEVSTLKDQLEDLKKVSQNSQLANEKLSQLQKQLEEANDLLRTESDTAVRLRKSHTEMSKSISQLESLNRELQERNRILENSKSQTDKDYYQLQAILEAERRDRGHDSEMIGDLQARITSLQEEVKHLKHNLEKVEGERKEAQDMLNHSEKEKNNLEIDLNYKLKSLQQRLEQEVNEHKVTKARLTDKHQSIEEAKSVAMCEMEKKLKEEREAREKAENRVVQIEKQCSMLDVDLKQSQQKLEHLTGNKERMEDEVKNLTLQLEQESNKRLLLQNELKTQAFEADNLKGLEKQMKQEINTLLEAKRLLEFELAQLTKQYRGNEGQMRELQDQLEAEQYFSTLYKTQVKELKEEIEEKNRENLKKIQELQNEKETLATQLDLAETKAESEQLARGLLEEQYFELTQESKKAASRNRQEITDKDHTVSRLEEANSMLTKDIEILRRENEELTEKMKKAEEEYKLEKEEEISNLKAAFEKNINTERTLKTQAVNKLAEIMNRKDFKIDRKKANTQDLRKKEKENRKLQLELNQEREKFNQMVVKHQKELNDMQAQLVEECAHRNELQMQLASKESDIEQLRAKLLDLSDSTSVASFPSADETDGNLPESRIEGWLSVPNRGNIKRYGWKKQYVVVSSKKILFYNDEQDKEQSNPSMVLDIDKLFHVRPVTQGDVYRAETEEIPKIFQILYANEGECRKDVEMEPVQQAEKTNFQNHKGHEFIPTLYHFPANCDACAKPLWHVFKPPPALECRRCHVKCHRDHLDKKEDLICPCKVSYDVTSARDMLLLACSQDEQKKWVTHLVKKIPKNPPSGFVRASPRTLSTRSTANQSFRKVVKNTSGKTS

`CN(c1ccc(NC(=O)Nc2ccc(OC(F)(F)F)cc2)cc1)c1ccnc(Nc2cccc(S(N)(=O)=O)c2)n1`: the inhibition in assay [1] was 3.78%; in assay [2], 3.1%; in assay [3] it was 3.42%; in assay [4], -0.15%; in assay [5], 0.56%; in assay [6], 0.76%. Moreover, the inhibition in assay [7] was -0.82%; in [8] it was 0.6%; in assay [9], 0%; in assay [10], -0.35%.

As for `CCS(=O)(=O)c1ccc(OC)c(Nc2ncc(-c3cccc(OC)c3)o2)c1`, the inhibition was 3.71% in assay [1]; 3.28% in [2]; 3.64% in assay [3]; 1.45% in [4]; 2.34% in assay [5]; 0.25% in [6]. For the same compound, the inhibition in assay [7] is 2.95%; in [8], 0.28%; in assay [9], -2.35%; in [10], 0.26%.

Take `Cc1ccc(Nc2ccnc(Nc3cccc(C(N)=O)c3)n2)cc1O`: the inhibition in assay [1] was 10.1%; in assay [2], -0.05%; in assay [3] it was 9.43%; in assay [4], 1.11%; in assay [5], 3.77%; in assay [6], 2.93%. Moreover, the inhibition turned out to be 7.68% in [7], 1.82% in [8], 2.66% in [9] and 0.56% in assay [10].

Regarding `N#Cc1c(NC(=O)c2ccccc2F)sc2c1CCCC2`, the inhibition in assay [1] was 1.58%; in [2], -2.11%; in assay [3], -0.58%; in assay [4] it was -2.04%; in assay [5], -0.46%; in assay [6] it was -1.17%. The inhibition was -0.91% in assay [7], -0.74% in assay [8], -0.83% in [9] and -0.67% in assay [10].

In the case of `CC(C)c1ccc(Nc2nccc(-c3cnn4ncccc34)n2)cc1`, the inhibition in [1] was found to be 15.6%; in assay [2], 2.22%; in [3], 15.6%; in assay [4], 0.59%; in [5], 4.3%; in assay [6] it was 1.01%. In addition, the inhibition stood at 3.05% in assay [7], 0.91% in [8], 1.43% in assay [9] and 0.36% in assay [10].

Consider `COc1cc2ncnc(Nc3ccc4c(cnn4Cc4ccccc4)c3)c2cc1OC`, for which the inhibition came out at 3% in assay [1]; 2.69% in [2]; 4.17% in [3]; 1.58% in assay [4]; 1.78% in [5]; 1.02% in assay [6]. For the same compound, the inhibition in [7] is 0.7%; in assay [8], 1.5%; in [9], 1.55%; in [10], 2.33%.

As for `Cc1ccc(NC(=O)CC2CC2)cc1-c1ccc(C(=O)NCC2CC2)cc1`, the inhibition worked out at 3.78% in [1]; 3.15% in [2]; 3.66% in assay [3]; 2.45% in [4]; 1.88% in assay [5]; 1.38% in assay [6]. The inhibition amounted to 2.64% in assay [7], 1.92% in [8], 2.19% in [9] and 1% in [10].

On to `N#Cc1cccc(Nc2nccc(-c3cnn4ncccc34)n2)c1`, for which the inhibition is 46.8% in [1]; 10.5% in assay [2]; 54.9% in assay [3]; 10.8% in assay [4]; 50.2% in assay [5]; 4.14% in assay [6]. Moreover, the inhibition in [7] was 25.9%; in [8], 1.47%; in assay [9] it was 2.66%; in assay [10], 1.39%.

Turning to `O=S(=O)(CCOCc1ccc(-c2ccc3ncnc(Nc4ccc(OCc5cccc(F)c5)c(Cl)c4)c3c2)o1)c1ccccc1`, the inhibition in assay [1] is 2.14%; in assay [2] it was 1.07%; in [3], 1.96%; in assay [4], 1.36%; in assay [5] it was 2.37%; in assay [6], 1.18%. Besides, the inhibition is 2.63% in [7], 1.21% in [8], 1.09% in assay [9] and 1.34% in [10].
